{"source": "PubChem BioAssay (EPA / NIEHS)", "note": "Records with an inconclusive call do not appear. Active and inactive are the calls of the source. Rule for the calls: active = hit-call score of the fitted dose curve at least 0.9, where 1 is the maximum; inconclusive = response in the unintended direction; inactive = score below 0.9."}
{"read-out": "glucuronosyltransferase (UGT1A1), UGT1A1 (gene 54658)", "assay": "CLD_UGT1A1_6hr: CellzDirect (CLD) Gene Expression Assay for glucuronosyltransferase (UGT1A1) at 6 hours (AID 2283672)", "description": "CLD_6hr is a cell-based, multiplexed-readout assay that uses hepatocyte, a human liver primary cell, with measurements taken at 6 hours after chemical dosing in a 96-well plate.CLD_UGT1A1_6hr is one of 16 assay component(s) measured or calculated from the CLD_6hr assay. It is designed to make measurements of mRNA induction, a form of inducible reporter, as detected with chemiluminescence signals by Quantitative Nuclease Protection Assay (qNPA) technology.Data from the assay component CLD_UGT1A1_6hr was analyzed at the endpoint, CLD_UGT1A1_6hr, in the positive analysis fitting direction relative to DMSO as the negative control and baseline of activity. Using a type of inducible reporter, gain-of-signal activity can be used to understand changes in the reporter gene as they relate to the gene UGT1A1. Furthermore, this assay endpoint can be referred to as a primary readout. To generalize the intended target to other relatable targets, this assay endpoint is annotated to the transferase intended target family, where subfamily is glucuronosyltransferase.\nHuman hepatocyte cultures were treated daily for two consecutive days with fresh dosing solutions containing appropriate concentrations of the 320 ToxCast chemicals (chemical identities were blinded to CellzDirect and other ToxCast collaborators), vehicle control (0.2% DMSO), and positive control inducers as summarized in Table 1. Due to the large number of treatment groups and chemicals examined, the ToxCast chemicals were divided into two groups (spanning two independent cultures of hepatocytes from separate donor preparations (Hu778: ToxCast plates 1 and 2; Hu776: ToxCast plates 3 and 4). Each preparation of human hepatocyte cultures was treated with respective vehicle control, medium only control, set of six positive controls/reference chemicals for the five hepatic receptor pathways, and a subset of eight of the ToxCast chemicals (indoxacarb, pyrithiobac-sodium, norflurazon, cyhalofop-butyl, methomyl, thiram, acetochlor, and propiconazole). These replicate data, coupled with internal replicates designed within the blinded ToxCast chemical library, provided additional data to evaluate interindividual differences between hepatocyte preparations and their potential impact on chemical profiles.Cell morphology and integrity were evaluated using phase-contrast microscopy as an indicator of hepatocyte cell health (Tyson & Green, 1987). Cultures for each treatment group (i.e., media, vehicle [0.2% DMSO], positive control inducers [multiple concentrations], and the ToxCast chemicals [multiple concentrations]) were observed and cell morphology was assessed relative to vehicle control cultures at each harvest time point (0, 6, 24, or 48 h). […] Images were evaluated at the conclusion of the study to assess changes in cell integrity and account for the effects of chemical exposure on uncharacteristic changes in concentration-dependent gene expression profiles. The results from these determinations of apparent cytotoxicity were annotated (yes/no) alongside the corresponding qNPA data for reference.At the conclusion of each treatment period, hepatocyte cultures (96-well) were washed with 1 volume of HBSS, lysed by addition of 25 ul ArrayPlate lysis buffer (HTG, Tucson, AZ), and 70 ul/well of Denaturation Oil, denatured by incubation at 95C for 10 min, and frozen at approximately -70C until analysis by nuclease protection assay (qNPA) (Roberts et al., 2007). For qNPA analysis, cell lysates were thawed at 50C for approximately 30 min, qNPA probes were added, and samples were incubated at 95C for 10 min to begin the detection process by denaturing the target RNA, dissociating the duplexes and secondary structure hybridization. At the conclusion of the hybridization period, S1 nuclease reagent was added to each sample to digest all nonprotected nucleotides at 50C for 60-90 min. […]"}
{"smiles": "COc1cc(Cl)c(OC)cc1Cl", "outcome": "inactive"}
{"smiles": "CC1(C)C(C=C(Cl)Cl)C1C(=O)OC(C#N)c1cccc(Oc2ccccc2)c1", "note": "(stereo not given)", "outcome": "inactive"}
{"smiles": "CCOc1nc(F)cc2nc(S(=O)(=O)Nc3c(Cl)cccc3Cl)nn12", "outcome": "inactive"}
{"smiles": "O=C(O)c1c(Cl)ccc2cc(Cl)cnc12", "outcome": "inactive"}
{"smiles": "N#Cc1c(Cl)cccc1Cl", "outcome": "inactive"}
{"smiles": "CC1(C)CCC(=Cc2ccc(Cl)cc2)C1(O)Cn1cncn1", "note": "(stereo not given)", "outcome": "inactive"}
{"smiles": "COC(=O)NC(=S)Nc1ccccc1NC(=S)NC(=O)OC", "outcome": "inactive"}
{"smiles": "COC(=O)N(C(=O)N1CO[C@@]2(C(=O)OC)Cc3cc(Cl)ccc3C2=N1)c1ccc(OC(F)(F)F)cc1", "outcome": "inactive"}
{"smiles": "O=c1n(Cl)c(=O)n(Cl)c(=O)n1Cl", "outcome": "inactive"}
{"smiles": "CN=C=S", "outcome": "inactive"}
{"smiles": "Nc1cnn(-c2ccccc2)c(=O)c1Cl", "outcome": "inactive"}
{"smiles": "COCc1cnc(C2=NC(C)(C(C)C)C(=O)N2)c(C(=O)O)c1", "note": "(stereo not given)", "outcome": "inactive"}
{"smiles": "N#Cc1c[nH]cc1-c1cccc2c1OC(F)(F)O2", "outcome": "inactive"}
{"smiles": "CCOP(=S)(OCC)Oc1nc(Cl)n(C(C)C)n1", "outcome": "inactive"}
{"smiles": "CCCCC(C#N)(Cn1cncn1)c1ccc(Cl)cc1", "note": "(stereo not given)", "outcome": "inactive"}
{"smiles": "Cc1nc(N(C)C)nc(OC(=O)N(C)C)c1C", "outcome": "inactive"}
{"smiles": "CC1(C)C(C(=O)OC(C#N)c2cccc(Oc3ccccc3)c2)C1(C)C", "note": "(stereo not given)", "outcome": "inactive"}
{"smiles": "CCOC(=O)C(C)OC(=O)c1cc(Oc2ccc(C(F)(F)F)cc2Cl)ccc1[N+](=O)[O-]", "note": "(stereo not given)", "outcome": "inactive"}
{"smiles": "CCCN(CC)CC1COC2(CCC(C(C)(C)C)CC2)O1", "note": "(stereo not given)", "outcome": "inactive"}
{"smiles": "CC(C)C1(C)N=C(c2ncccc2C(=O)O)NC1=O", "note": "(stereo not given)", "outcome": "inactive"}
{"smiles": "Cc1cnc(C2=NC(C)(C(C)C)C(=O)N2)c(C(=O)O)c1", "note": "(stereo not given)", "outcome": "inactive"}
{"smiles": "CCC(C)n1c(=O)[nH]c(C)c(Br)c1=O", "note": "(stereo not given)", "outcome": "inactive"}
{"smiles": "CC(C)NC(=O)N1CC(=O)N(c2cc(Cl)cc(Cl)c2)C1=O", "outcome": "inactive"}
{"smiles": "CSC(=O)c1c(C(F)F)nc(C(F)(F)F)c(C(=O)SC)c1CC(C)C", "outcome": "inactive"}
{"smiles": "O=C(Nc1ccccc1-c1ccc(Cl)cc1)c1cccnc1Cl", "outcome": "inactive"}
{"smiles": "CC(C)Oc1cccc(NC(=O)c2ccccc2C(F)(F)F)c1", "outcome": "inactive"}
{"smiles": "CCCCOCN(C(=O)CCl)c1c(CC)cccc1CC", "outcome": "inactive"}
{"smiles": "CCOP(=O)(OCC)Oc1nc(Cl)c(Cl)cc1Cl", "outcome": "inactive"}
{"smiles": "COCC(C)N(C(=O)CCl)c1c(C)csc1C", "note": "(stereo not given)", "outcome": "inactive"}
{"smiles": "CCCCC(O)(Cn1cncn1)c1ccc(Cl)cc1Cl", "note": "(stereo not given)", "outcome": "inactive"}
{"smiles": "COP(=S)(OC)SCn1nnc2ccccc2c1=O", "AC50": "1.73 µM (active)"}
{"smiles": "Cc1c(COC(=O)[C@@H]2[C@H](/C=C(\\Cl)C(F)(F)F)C2(C)C)cccc1-c1ccccc1", "outcome": "inactive"}
{"smiles": "COC(=O)c1c(C(F)F)nc(C(F)(F)F)c(C2=NCCS2)c1CC(C)C", "outcome": "inactive"}
{"smiles": "N#CN=C1SCCN1Cc1ccc(Cl)nc1", "outcome": "inactive"}
{"smiles": "CCNP(=S)(OC)O/C(C)=C/C(=O)OC(C)C", "note": "(stereo not given)", "outcome": "inactive"}
{"smiles": "Clc1cccc(C(Cl)(Cl)Cl)n1", "outcome": "inactive"}
{"smiles": "CCSC(=O)N1CCCCCC1", "outcome": "inactive"}
{"smiles": "CC(C)=CC1C(C(=O)OCc2coc(Cc3ccccc3)c2)C1(C)C", "note": "(stereo not given)", "outcome": "inactive"}
{"smiles": "CS(=O)(=O)c1cc(C(F)(F)F)ccc1C(=O)c1cnoc1C1CC1", "outcome": "inactive"}
{"smiles": "CC(C)N1C(=O)c2ccccc2NS1(=O)=O", "outcome": "inactive"}
